BaF3 tox = parental Ba/F3 cell viability inhibition, counter-screen for JAK2V617F inhibitor project, murine pro-B, CellTiter-Glo luminescence; CellTiter-Glo ATP luminescence; inhibition, % at 5.6 µM; actives 1.1% (n = 220,000); AID 1486, 2009;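 active = inhibition above a per-campaign cutoff, the mean inhibition of all tested compounds plus 3 SD, cut at about 27% in these data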;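 also: 0% = DMSO wells and 100% = JAK Inhibitor I control wells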
aSyn 5UTR inh = MLPCN primary screen, SNCA 5' untranslated region. inhibition, % (tested at 7.5 µM). AID 1813, 2009. alpha-synuclein 5'UTR reporter, inhibitor activity. actives 0.82% (n = 300,000); in the data active = inhibition above about 60%;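 also: H4 neuroglioblastoma cells stably carrying SNCA 5'UTR luciferase fusion; 0% = DMSO wells and 100% = positive control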
KLF5 inhibitor = KLF5 expression inhibitors, primary screen, DLD-1 cells, luminescence. DLD-1 KLF5 promoter-luciferase reporter. inhibition, % at 5 µM. actives 0.23% (n = 290,000). AID 1700, 2009;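 active = inhibition above a per-plate limit of that plate's mean compound inhibition plus 3 SD, cut at about 60% in these data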;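 also: 0% = DMSO wells and 100% = LY294002 at 200 µM; higher means less KLF5 promoter-driven luciferase light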
Ba/F3 V617F tox = reduced viability of JAK2V617F-dependent Ba/F3 cells, primary screen, JAK2V617F inhibitor project, cell-based, Ba/F3 EpoR-JAK2V617F, luminescence; actives 1.1% (n = 220,000); inhibition, % at 5.6 µM; ATP luminescence;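 active = inhibition above the campaign mean plus 3 SD over all tested compounds, cut at about 24% in these data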;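 also: cytokine-independent growth of Ba/F3 cells driven by EpoR plus mutant JAK2; 0% = DMSO-treated cells and 100% = JAK inhibitor I control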
IEC-6 tox = cytotoxicity in IEC-6 intestinal epithelial cells, primary screen, cytotoxicity control for KLF5 inhibitor project, cell-based, luminescence; inhibition, % at 5 µM; actives 0.78% (n = 290,000); IEC-6 cytotoxicity, luminescence viability;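 also: 0% = plate median of test compound wells and 100% = cytotoxic reference compound wells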
APP 5UTR inh = inhibitors of APP translation via 5'UTR reporter, primary screen, APP 5'UTR luciferase, SH-SY5Y cells | AID 1285, 2008 | inhibition, % at 2 µM | SH-SY5Y APP 5'UTR-luciferase reporter, luminescence | actives 0.82% (n = 190,000);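 active = inhibition above a set limit, derived from the sample mean plus 3 SD, cut at about 45% in these data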
IEC-6 tox confirm = cytotoxic compounds in IEC-6 epithelial cells, confirmation, cytotoxicity control, cell-based, luminescence | shares compounds with IEC-6 tox | IEC-6 rat intestinal epithelial viability | inhibition, % at 5 µM | actives 63% (n = 1,900);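 also: 0% = vehicle and 100% = reference cytotoxic drug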
The depositor's hits bear a star; ? = inconclusive; . = no result shown. Compounds with a hit are over-represented: about 2.2% of the library has one in this group of screens. Rule as the data show it, unless noted: active = inhibition above about 22%; inactive = the rest.

SMILES | BaF3 tox | aSyn 5UTR inh | KLF5 inhibitor | Ba/F3 V617F tox | IEC-6 tox | APP 5UTR inh | IEC-6 tox confirm
O=C1CCCc2ccccc2N1Cc1ccc(F)cc1 | 6 | -11 | 8 | 0 | -2 | 2 | .
CCOc1ccc(C(C)=O)cc1N1C(=O)C2C3C=CC(O3)C2C1=O (configuration not stated) | 28* | 0 | -21 | 11 | 22* | 18 | 1
CCN1CCCC1CNC(=O)C1CCN(Cc2nc(-c3cccc(Br)c3)oc2C)CC1 (configuration not stated) | 31* | 14 | 12 | 12 | 49* | -5 | 99*
c1ccc2c(-c3csc(-c4ccncc4)n3)c[nH]c2c1 | 16 | -141 | -109 | -2 | 82* | -31 | 93*
COC(=O)c1ccc(NC(=O)c2nc(S(=O)(=O)Cc3cccc(C)c3)ncc2Cl)cc1 | . | ? | 14 | . | 43* | . | 14
COCCOC(=O)c1[nH]c2c(c1C)C(=O)CC(c1ccccc1)C2 (configuration not stated) | 75* | 78* | 45 | 74* | 84* | 92* | 56*
O=[N+]([O-])c1ccc(N=Nc2ncc[nH]2)cc1 | . | -96 | -4 | . | 81* | . | 13
CC(=O)/C(C#N)=C1\NC(=O)C(Cc2ccc(C)c(C)c2)S1 (configuration not stated) | 5 | 5 | 29 | -2 | 78* | -30 | 50*
COCCn1c(SCC(=O)Nc2ccccc2OC)nnc1-c1ccco1 | . | 5 | 6 | . | -6 | . | .
Cc1cc(NS(=O)(=O)c2ccc(NC(=S)NC(=O)c3ccccc3)cc2)no1 | 10 | 6 | -36 | 5 | 63* | -25 | 23*
COc1cc2[nH]c(=S)nc(NCc3ccc(Cl)cc3)c2cc1OC | . | 20 | 1 | . | 30* | . | 42*
Cc1cc(-c2ccc(C(C)C)c(S(=O)(=O)N3CCN(c4ccccc4)CC3)c2)on1 | . | ? | 50 | . | 78* | . | 53*
CCNc1c(NS(=O)(=O)c2ccc(Cl)s2)c(=O)oc2ccccc12 | . | -16 | 22 | . | -4 | . | .
CCOc1cc(C2C3=C(CC(C)(C)CC3=O)N(C)C3=C2C(=O)CC(C)(C)C3)ccc1O | . | 5 | -13 | . | 0 | . | .
COc1ccc(N2Cc3ccc(C(=O)N/N=C\c4ccc(O)cc4O)cc3C2)cc1 | . | -32 | -4 | . | -6 | . | .
O=C(COc1ccccc1-c1ccccc1)NN=C1CCCC1 | 6 | 29 | 31 | 3 | 53* | 82* | -8
OCCn1ccc(-c2ccccc2OCc2ccc(F)cc2)n1 | . | 1 | -23 | . | -1 | . | .
O=C(N/N=C1/CC2C=CCC12)c1cccs1 (configuration not stated) | . | -75 | -80 | . | 2 | . | .
Nc1nonc1C(=O)NCCNC(=O)c1cccc(Cl)c1 | . | 7 | -11 | . | -6 | . | .
COc1ccc(OC)c(NC(=O)CS(=O)(=O)Cc2ccccc2)c1 | . | 11 | -30 | . | 2 | . | .
Cc1cc(=O)nc2c3ccccc3n(CC(=O)NC(C)c3ccc4c(c3)OCCO4)n12 (configuration not stated) | . | -20 | 2 | . | 2 | . | .
O=c1c(/C=N\NS(=O)(=O)c2ccccc2)coc2ccc(Cl)cc12 | . | -17 | -16 | . | -2 | . | .
COc1ccc(N=C2C(=Nc3ccc(OC)cc3)N(c3ccc(OC)cc3)C(=S)N2C(=O)c2ccc(OC)cc2)cc1 | 3 | -9 | -18 | -4 | -5 | 0 | .
CCn1cc(CN2CCC(C(=O)Nc3ccc(Oc4cccnc4)cc3)CC2)cn1 | . | 8 | -38 | . | -1 | . | .
Cc1cc(C)cc(C(=O)N2CC(=O)Nc3ccccc32)c1 | 82* | 110* | 48 | 78* | 89* | 92* | 57*
SMILES | BaF3 tox | aSyn 5UTR inh | KLF5 inhibitor | Ba/F3 V617F tox | IEC-6 tox | APP 5UTR inh | IEC-6 tox confirm
COc1ccccc1Nc1c2ccccc2nc2ccccc12 | . | -45 | -1 | . | 28* | . | 13
C/C(=N\NC(=O)c1cc(C)nc2ccccc12)c1ccncc1 | . | -12 | 38 | . | 42* | . | -4
COc1ccc(C(=O)N/N=C/c2ccccc2OC(=O)c2ccccc2)cc1 | . | 53 | -64 | . | 94* | . | 12
CCOc1ccc(NC(=O)Nc2ccon2)cc1 | . | -116 | -52 | . | 14 | . | .
Cc1ccc(Cn2nnnc2CN2CCC(c3nc4ccc(Cl)cc4[nH]3)CC2)cc1 | 82* | 78* | 46 | 92* | 88* | 68* | 54*
CCOc1ccccc1NC(=O)c1csc(C)c1C | . | -6 | 1 | . | -3 | . | .
Cc1cc(C)c(C(=O)NC2CCCc3c2cnn3-c2ccc(C)c(C)c2)c(=O)[nH]1 (configuration not stated) | . | -3 | -15 | . | -4 | . | .
O=S(=O)(c1ccc(Cl)cc1)N1CCC(c2nc3ccccc3[nH]2)CC1 | . | 76* | 3 | . | 31* | . | 28*
C[N+]1(CC(=O)OCCCC2CCCCC2)CCCC1 | 3 | -17 | -29 | 0 | 2 | 7 | .
O=C(NC(=O)c1ccccc1)Nc1ccc(Cl)cn1 | . | -53 | -163 | . | -2 | . | .
COc1cc(/C=C2\N=C(c3ccccc3)NNC2=O)cc(OC)c1OC | 79* | 52 | 44 | 72* | 59* | . | 53*
COc1cc2ncnc(NCc3cc(F)ccc3F)c2cc1OC | . | 15 | 4 | . | 37* | . | 21
O=C(NCCC1CCCCN1S(=O)(=O)c1ccccc1)C(=O)Nc1ccc(F)cc1F (configuration not stated) | . | 0 | . | . | . | . | .
Cc1noc(C)c1S(=O)(=O)N(CC(=O)NC(C)c1ccccc1)c1ccc(C(C)C)cc1 (configuration not stated) | . | -3 | -14 | . | 0 | . | .
Clc1ccc2nc(SCc3nnc(-c4ccccc4)o3)[nH]c2c1 | 4 | 7 | 6 | -4 | 4 | -8 | .
CCOc1ccc(NC(=O)CSc2nnc(Cc3csc(C)n3)o2)cc1 | . | -3 | 3 | . | 3 | . | .
Cc1cc(C(=O)Nc2nc3ccc(Cl)cc3s2)nn1C | 0 | -128 | -148 | -4 | -5 | . | .
Cc1ccccc1-n1nc2c(c1NC(=O)C(C)(C)C)CS(=O)(=O)C2 | . | -14 | -18 | . | 1 | . | .
